# Test results from PubChem BioAssay AID1159580 (chemical genetic matrix, 2015).
# Several values for one entry are separate records, joined by “and”; a condition that tells them apart may be missing. Identical values can stand only once. Out of some 5,500 compounds screened, about 2,000 (36%) were called active. Roughly 18% stayed inconclusive and do not appear here. Some of the results follow. Values without a mark were called inactive. No stated cut-off is given here; in the data, active means normalized growth mostly below about 0.91 (no sharp cut-off); inconclusive means no clear call, values can overlap the other calls; inactive means mostly above about 0.92.
# Assay: chemical genetic growth profiling, strain panel (AID 1159580);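 further: tested at 20 µM; growth read once vehicle control cultures reached saturation at 30 °C; 1 = growth at the plate median or of vehicle wells; lower values mean less growth of the strain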
# Details: S. cerevisiae deletion strains, growth OD
smiles,measurement,setting,value
CC(=O)C1CC[C@H]2C3CC[C@H]4C[C@H](O)CC[C@]4(C)C3CC[C@]12C (some centres undefined),normalized growth,"locus YAL013W, strain DEP1, active compounds read low",1
same,normalized growth,"locus YAL021C, strain ccr4, active compounds read low",0.936
same,normalized growth,"locus YAL026C, strain drs2, active compounds read low",0.849 (active)
same,normalized growth,"locus YAL030W, strain snc1, active compounds read low",0.999
same,normalized growth,"locus YBL061C, strain skt5, active compounds read low",1.02
same,normalized growth,"locus YBR009C, strain hhf1, active compounds read low",1.02
same,normalized growth,"locus YBR021W, strain FUR4, active compounds read low",0.977
same,normalized growth,"locus YBR023C, strain chs3, active compounds read low",0.998
same,normalized growth,"locus YBR171W, strain sec66, active compounds read low",0.998
same,normalized growth,"locus YBR229C, strain ROT2, active compounds read low",0.995
same,normalized growth,"locus YBR231C, strain swc5, active compounds read low",1.01
same,normalized growth,"locus YBR279W, strain paf1, active compounds read low",0.987
same,normalized growth,"locus YCL011C, strain gbp2, active compounds read low",0.995
same,normalized growth,"locus YCL016C, strain dcc1, active compounds read low",0.964
same,normalized growth,"locus YCL029C, strain bik1, active compounds read low",0.998
same,normalized growth,"locus YCL069W, strain vba3, active compounds read low",1
same,normalized growth,"locus YCR088W, strain abp1, active compounds read low",1
same,normalized growth,"locus YDL005C, strain med2, active compounds read low",0.997
same,normalized growth,"locus YDL035C, strain GPR1, active compounds read low",0.999
same,normalized growth,"locus YDL040C, strain nat1, active compounds read low",1.01
same,normalized growth,"locus YDL074C, strain BRE1, active compounds read low",1.01
same,normalized growth,"locus YDL101C, strain DUN1, active compounds read low",0.982
same,normalized growth,"locus YDL134C, strain PPH21, active compounds read low",0.975
same,normalized growth,"locus YDL185W, strain tfp1, active compounds read low",0.989
same,normalized growth,"locus YDL192W, strain arf1, active compounds read low",1
same,normalized growth,"locus YDR001C, strain nth1, active compounds read low",1.01
same,normalized growth,"locus YDR069C, strain doa4, active compounds read low",1
same,normalized growth,"locus YDR101C, strain arx1, active compounds read low",1.01
same,normalized growth,"locus YDR137W, strain rgp1, active compounds read low",0.763 (active)
same,normalized growth,"locus YDR159W, strain sac3, active compounds read low",1.03
same,normalized growth,"locus YDR162C, strain NBP2, active compounds read low",0.993
same,normalized growth,"locus YDR195W, strain ref2",1.02
same,normalized growth,"locus YDR297W, strain sur2, active compounds read low",1.02
same,normalized growth,"locus YDR318W, strain mcm21, active compounds read low",0.995
same,normalized growth,"locus YDR334W, strain swr1, active compounds read low",1.01
same,normalized growth,"locus YDR335W, strain msn5, active compounds read low",0.984
same,normalized growth,"locus YDR388W, active compounds read low",0.994
same,normalized growth,"locus YDR392W, strain spt3, active compounds read low",0.837
same,normalized growth,"locus YDR502C, strain sam2, active compounds read low",0.971
same,normalized growth,"locus YEL003W, strain gim4, active compounds read low",1
same,normalized growth,"locus YEL037C, strain rad23, active compounds read low",0.994
same,normalized growth,"locus YEL061C, strain CIN8 (second series), active compounds read low",1
same,normalized growth,"locus YEL061C, strain CIN8, active compounds read low",1.01
same,normalized growth,"locus YER015W, strain faa2, active compounds read low",1
same,normalized growth,"locus YER016W, strain bim1, active compounds read low",0.998
same,normalized growth,"locus YER110C, active compounds read low",0.981
same,normalized growth,"locus YER111C, strain swi4, active compounds read low",0.994
same,normalized growth,"locus YER155C, strain BEM2 (second series), active compounds read low",1.02
same,normalized growth,"locus YER155C, strain BEM2, active compounds read low",0.992
same,normalized growth,"locus YER167W, strain BCK2, active compounds read low",0.993
same,normalized growth,"locus YFR010W, strain ubp6, active compounds read low",0.999
same,normalized growth,"locus YGL078C, strain dbp3, active compounds read low",0.963
same,normalized growth,"locus YGL086W, strain mad1, active compounds read low",0.971
same,normalized growth,"locus YGL167C, strain pmr1, active compounds read low",1.01
same,normalized growth,"locus YGL173C, strain kem1, active compounds read low",0.99
same,normalized growth,"locus YGL227W, strain vid30, active compounds read low",1.01
same,normalized growth,"locus YGL240W, strain doc1, active compounds read low",1.01
same,normalized growth,"locus YGL248W, strain PDE1, active compounds read low",0.987
same,normalized growth,"locus YGL253W, strain hxk2, active compounds read low",0.983
same,normalized growth,"locus YGR078C, strain PAC10, active compounds read low",0.969
same,normalized growth,"locus YGR135W, strain pre9, active compounds read low",0.932
same,normalized growth,"locus YGR229C, strain SMI1, active compounds read low",1.05
same,normalized growth,"locus YGR252W, strain gcn5, active compounds read low",0.928
same,normalized growth,"locus YHR013C, strain ard1, active compounds read low",0.996
same,normalized growth,"locus YHR027C, strain rpn1, active compounds read low",0.999
same,normalized growth,"locus YHR030C, strain SLT2, active compounds read low",0.992 and 0.994
same,normalized growth,"locus YHR079C, strain IRE1 (second series), active compounds read low",1
same,normalized growth,"locus YHR079C, strain IRE1, active compounds read low",1
same,normalized growth,"locus YHR094C, strain hxt1, active compounds read low",0.992
same,normalized growth,"locus YHR129C, strain ARP1, active compounds read low",1
same,normalized growth,"locus YHR142W, strain chs7, active compounds read low",0.957
same,normalized growth,"locus YHR200W, strain rpn10, active compounds read low",0.984
same,normalized growth,"locus YIL066C, strain RNR3, active compounds read low",1.01
same,normalized growth,"locus YIL073C, strain SPO22, active compounds read low",0.962
same,normalized growth,"locus YIL125W, strain kgd1, active compounds read low",1
same,normalized growth,"locus YIR030C, strain dcg1, active compounds read low",0.998
same,normalized growth,"locus YJL092W, strain hpr5, active compounds read low",1
same,normalized growth,"locus YJL095W, strain BCK1 (second series), active compounds read low",1.01
same,normalized growth,"locus YJL095W, strain BCK1, active compounds read low",0.936 and 0.99
same,normalized growth,"locus YJL115W, strain asf1, active compounds read low",1
same,normalized growth,"locus YJL129C, strain trk1, active compounds read low",1.01
same,normalized growth,"locus YJL134W, strain LCB3, active compounds read low",1
same,normalized growth,"locus YJL154C, strain vps35, active compounds read low",1.01
same,normalized growth,"locus YJL164C, strain tpk1, active compounds read low",0.999
same,normalized growth,"locus YJL166W, strain qcr8, active compounds read low",1.01
same,normalized growth,"locus YJL168C, strain set2, active compounds read low",1
same,normalized growth,"locus YJL187C, strain SWE1 (second series), active compounds read low",0.962
same,normalized growth,"locus YJL187C, strain SWE1, active compounds read low",1.01
same,normalized growth,"locus YJR043C, strain POL32, active compounds read low",1.05
same,normalized growth,"locus YJR066W, strain TOR1, active compounds read low",0.924
same,normalized growth,"locus YKL009W, strain mrt4, active compounds read low",0.978
same,normalized growth,"locus YKL068W, active compounds read low",0.993
same,normalized growth,"locus YKL085W, strain MDH1 (second series), active compounds read low",1.01
same,normalized growth,"locus YKL085W, strain MDH1, active compounds read low",1.01
same,normalized growth,"locus YKL160W, strain elf1, active compounds read low",0.976
same,normalized growth,"locus YKL190W, strain CNB1, active compounds read low",1.01
same,normalized growth,"locus YKR001C, strain vps1, active compounds read low",1.02
same,normalized growth,"locus YKR026C, strain gcn3, active compounds read low",1
same,normalized growth,"locus YKR091W, strain srl3, active compounds read low",1.01
same,normalized growth,"locus YLL001W, strain dnm1, active compounds read low",1
same,normalized growth,"locus YLL026W, active compounds read low",1.02
same,normalized growth,"locus YLL041C, strain sdh2, active compounds read low",0.997
same,normalized growth,"locus YLR027C, strain aat2, active compounds read low",0.983
same,normalized growth,"locus YLR039C, strain RIC1, active compounds read low",0.797
same,normalized growth,"locus YLR058C, strain SHM2, active compounds read low",0.991
same,normalized growth,"locus YLR102C, strain apc9, active compounds read low",1
same,normalized growth,"locus YLR113W, strain HOG1, active compounds read low",1.01
same,normalized growth,"locus YLR221C, strain rsa3, active compounds read low",1.03
same,normalized growth,"locus YLR258W, strain gsy2, active compounds read low",0.964
same,normalized growth,"locus YLR262C, strain YPT6 (second series), active compounds read low",0.778 (active)
same,normalized growth,"locus YLR268W, strain sec22, active compounds read low",0.977
same,normalized growth,"locus YLR320W, strain mms22, active compounds read low",0.98
same,normalized growth,"locus YLR330W, strain CHS5, active compounds read low",1
same,normalized growth,"locus YLR342W, strain FKS1 (second series), active compounds read low",0.997
same,normalized growth,"locus YLR342W, strain FKS1, active compounds read low",1.01
same,normalized growth,"locus YLR357W, strain rsc2, active compounds read low",0.994
same,normalized growth,"locus YLR370C, strain arc18, active compounds read low",0.999
same,normalized growth,"locus YLR371W, strain rom2, active compounds read low",1
same,normalized growth,"locus YLR384C, strain iki3, active compounds read low",0.977
same,normalized growth,"locus YLR418C, strain cdc73, active compounds read low",0.993
same,normalized growth,"locus YML016C, strain PPZ1, active compounds read low",0.994
same,normalized growth,"locus YML032C, strain rad52, active compounds read low",0.969
same,normalized growth,"locus YML120C, strain ndi1, active compounds read low",1.02
same,normalized growth,"locus YML124C, strain tub3, active compounds read low",0.996
same,normalized growth,"locus YMR058W, strain fet3, active compounds read low",1.01
same,normalized growth,"locus YMR078C, strain ctf18, active compounds read low",0.988
same,normalized growth,"locus YMR125W, strain sto1, active compounds read low",0.998
same,normalized growth,"locus YMR129W, active compounds read low",1
same,normalized growth,"locus YMR205C, strain PFK2, active compounds read low",1
same,normalized growth,"locus YMR223W, strain ubp8, active compounds read low",0.977
same,normalized growth,"locus YMR231W, strain pep5, active compounds read low",1.01
same,normalized growth,"locus YMR307W, strain GAS1, active compounds read low",1.11
same,normalized growth,"locus YNL067W, strain RPL9B, active compounds read low",0.967
same,normalized growth,"locus YNL071W, strain lat1, active compounds read low",0.995
same,normalized growth,"locus YNL128W, strain TEP1, active compounds read low",0.993
same,normalized growth,"locus YNL153C, strain GIM3, active compounds read low",0.985
same,normalized growth,"locus YNL183C, strain NPR1, active compounds read low",0.959
same,normalized growth,"locus YNL209W, strain ssb2, active compounds read low",0.987
same,normalized growth,"locus YNL233W, strain BNI4, active compounds read low",0.992
same,normalized growth,"locus YNL248C, strain rpa49, active compounds read low",0.939
same,normalized growth,"locus YNL250W, strain rad50, active compounds read low",0.946
same,normalized growth,"locus YNL271C, strain bni1, active compounds read low",0.986
same,normalized growth,"locus YNL298W, strain CLA4, active compounds read low",0.993
same,normalized growth,"locus YNL307C, strain MCK1, active compounds read low",1.01
same,normalized growth,"locus YNL322C, strain KRE1 (second series), active compounds read low",1.01
same,normalized growth,"locus YNR049C, strain mso1, active compounds read low",1.01
same,normalized growth,"locus YNR052C, strain pop2, active compounds read low",0.943
same,normalized growth,"locus YOL012C, strain htz1",0.983
same,normalized growth,"locus YOL147C, strain pex11, active compounds read low",0.994
same,normalized growth,"locus YOR001W, strain rrp6, active compounds read low",0.994
same,normalized growth,"locus YOR061W, strain CKA2, active compounds read low",1.01
same,normalized growth,"locus YOR069W, strain VPS5, active compounds read low",0.988
same,normalized growth,"locus YOR070C, strain gyp1, active compounds read low",0.991
same,normalized growth,"locus YOR080W, strain dia2, active compounds read low",1.01
same,normalized growth,"locus YOR083W, strain WHI5, active compounds read low",0.984
same,normalized growth,"locus YOR106W, strain vam3, active compounds read low",0.995
same,normalized growth,"locus YOR136W, strain idh2, active compounds read low",0.992
same,normalized growth,"locus YOR144C, strain elg1, active compounds read low",0.998
same,normalized growth,"locus YOR184W, strain ser1, active compounds read low",0.981
same,normalized growth,"locus YOR231W, strain MKK1, active compounds read low",0.996
same,normalized growth,"locus YOR265W, strain rbl2, active compounds read low",0.993
same,normalized growth,"locus YOR270C, strain vph1, active compounds read low",0.949
same,normalized growth,"locus YOR290C, strain snf2, active compounds read low",0.951
same,normalized growth,"locus YOR316C, strain cot1, active compounds read low",1
same,normalized growth,"locus YPL051W, strain arl3, active compounds read low",0.986
same,normalized growth,"locus YPL078C, strain atp4, active compounds read low",0.976
same,normalized growth,"locus YPL106C, strain sse1, active compounds read low",1.04
same,normalized growth,"locus YPL240C, strain hsp82, active compounds read low",1.02
same,normalized growth,"locus YPL256C, strain CLN2, active compounds read low",1.01
same,normalized growth,"locus YPR119W, strain clb2, active compounds read low",0.997
same,normalized growth,"locus YPR141C, strain kar3, active compounds read low",0.99
same,normalized growth,"locus YPR163C, strain tif3, active compounds read low",0.99
same,normalized growth,"locus YPR167C, strain met16, active compounds read low",0.995
same,normalized growth,"strain wtn01, active compounds read low",0.987
